# Test results: PubChem BioAssay (NCI)
# “And” between values parts separate entries of the source, which are not always exact repeats. Equal entries are not always repeated. The panel holds about 83,000 compounds, 20% with a hit somewhere; the sample as a whole holds those more often.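 Assay: single dose, 48 h. Readout: percent growth (0 = no net growth; negative = cell death). Active: <10.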 The source made the active and inactive calls.
# Legend:
# Test in all cases: NCI-60 one-dose screen, 48 h (100 = growth as untreated, 0 = no growth, -100 = all killed)
# [1] = system: HCT-15 colon
# [2] = system: HT29 colon
# [3] = system: SNB-75 CNS
# [4] = system: SNB-19 CNS
# [5] = system: U251 CNS; conditions: 10 µM unless noted
# [6] = system: PC-3 prostate
# [7] = system: SK-MEL-5 melanoma; conditions: 10 µM unless noted
# [8] = system: UACC-62 melanoma
# [9] = system: LOX IMVI melanoma
# [10] = system: SK-MEL-28 melanoma
structure (smiles),measurement,setting,value
CN1c2ccccc2C(C)(C)C12C=Cc1cc(O)ccc1O2 (stereo not drawn),growth,[1]; 10 µM unless noted,43.1% (inactive)
same,growth,[2]; 10 µM unless noted,55.9% (inactive)
same,growth,[3]; 10 µM unless noted,43.1% (inactive)
same,growth,[4]; 10 µM unless noted,61.1% (inactive)
same,growth,[5],52.9% (inactive)
same,growth,[6]; 10 µM unless noted,37.8% (inactive)
same,growth,[7],43.2% (inactive)
same,growth,[8]; 10 µM unless noted,30.2% (inactive)
same,growth,[9]; 10 µM unless noted,47.2% (inactive)
same,growth,[10]; 10 µM unless noted,64.5% (inactive)
CN(C)C(=O)c1ccc(SC(=S)NCc2ccccc2)cc1,growth,[1]; 10 µM,92.2% (inactive)
same,growth,[1]; 100 µM,-35.1% (active)
same,growth,[2]; 10 µM,107% (inactive)
same,growth,[2]; 100 µM,-62% (active)
same,growth,[3]; 10 µM,110% (inactive)
same,growth,[3]; 100 µM,1.41% (active)
same,growth,[4]; 10 µM,109% (inactive)
same,growth,[4]; 100 µM,-0.973% (active)
same,growth,[5],16.7% [100 µM] (inactive)
same,growth,[6]; 10 µM,97.1% (inactive)
same,growth,[6]; 100 µM,17.6% (inactive)
same,growth,[8]; 10 µM,103% (inactive)
same,growth,[8]; 100 µM,1.05% (active)
same,growth,[9]; 10 µM unless noted,87.5% (inactive)
same,growth,[10]; 10 µM,106% (inactive)
same,growth,[10]; 100 µM,-34.8% (active)
COc1cc(NS(C)(=O)=O)ccc1Nc1c2ccccc2nc2ccccc12,growth,[1]; 10 µM unless noted,29.4% [2.5 µM] (inactive)
same,growth,[2]; 10 µM unless noted,43.4% [2.5 µM] (inactive)
same,growth,[3]; 10 µM unless noted,27.9% [2.5 µM] (inactive)
same,growth,[4]; 2.5 µM,14.5% (inactive)
same,growth,[4]; 10 µM,-26% (active) and 28.9% (inactive) and 35.6% (inactive)
same,growth,[5],18.7% [2.5 µM] (inactive)
same,growth,[6]; 10 µM unless noted,52.8% [2.5 µM] (inactive)
same,growth,[7],3.48% [2.5 µM] (active)
same,growth,[8]; 2.5 µM,29.1% (inactive)
same,growth,[8]; 250 µM,-86.2% (active) and -100% (active)
same,growth,[9]; 10 µM unless noted,23.8% [2.5 µM] (inactive)
same,growth,[10]; 10 µM unless noted,52.5% (inactive) and 63.7% (inactive) and 53.8% (inactive)
O=C(O)c1c(Cl)c(Cl)c(Cl)c(Cl)c1-c1c2cc(I)c(=O)c(I)c-2oc2c(I)c(O)c(I)cc12,growth,[1]; 10 µM,101% (inactive) and 107% (inactive) and 90.1% (inactive)
same,growth,[1]; 100 µM,22.9% (inactive)
same,growth,[2]; 10 µM,105% (inactive) and 104% (inactive) and 95.2% (inactive)
same,growth,[2]; 100 µM,39.2% (inactive)
same,growth,[4]; 10 µM,100% (inactive) and 98.4% (inactive) and 97.9% (inactive)
same,growth,[4]; 100 µM,-47.9% (active)
same,growth,[5],98.5% (inactive) and 95.3% (inactive) and 97.7% (inactive)
same,growth,[6]; 10 µM,116% (inactive) and 82.8% (inactive) and 34% (inactive)
same,growth,[6]; 100 µM,-7.17% (active)
same,growth,[8]; 10 µM,98.8% (inactive) and 107% (inactive) and 96.1% (inactive)
same,growth,[8]; 100 µM,-41.3% (active)
same,growth,[9]; 10 µM,98.6% (inactive) and 92% (inactive) and 87.7% (inactive)
same,growth,[9]; 100 µM,-76.1% (active)
same,growth,[10]; 10 µM,105% (inactive) and 327% (inactive) and 108% (inactive)
same,growth,[10]; 100 µM,-55.7% (active)
O=C(Nc1ccccc1)Oc1c(Cl)c(Cl)c(Cl)c(Cl)c1Cl,growth,[1]; 10 µM unless noted,102% (inactive) and 99.8% (inactive)
same,growth,[2]; 10 µM unless noted,104% (inactive) and 96.6% (inactive)
same,growth,[3]; 10 µM unless noted,93.1% (inactive) and 77.4% (inactive)
same,growth,[4]; 10 µM unless noted,93.5% (inactive) and 100% (inactive)
same,growth,[5],99% (inactive) and 100% (inactive)
same,growth,[6]; 10 µM unless noted,95.6% (inactive) and 93.6% (inactive)
same,growth,[7],101% (inactive) and 96.1% (inactive)
same,growth,[8]; 10 µM unless noted,88.8% (inactive) and 89.5% (inactive)
same,growth,[9]; 10 µM unless noted,99% (inactive) and 93.1% (inactive)
same,growth,[10]; 10 µM unless noted,119% (inactive) and 101% (inactive)
COC(=O)[C@@]12OC[C@]34[C@H]([C@@H](O)[C@@H]1O)[C@@]1(C)[C@H](O)C(=O)C=C(C)[C@@H]1C[C@H]3OC(=O)C(OC(C)=O)[C@@H]24 (stereo partly drawn),growth,[1]; 10 µM unless noted,-27.3% (active)
same,growth,[2]; 10 µM unless noted,6.8% (active)
same,growth,[3]; 10 µM unless noted,-80.1% (active)
same,growth,[4]; 10 µM unless noted,-18.8% (active)
same,growth,[5],-31.4% (active)
same,growth,[6]; 10 µM unless noted,-51% (active)
same,growth,[7],-76.9% (active)
same,growth,[8]; 10 µM unless noted,-88.8% (active)
same,growth,[9]; 10 µM unless noted,-84.1% (active)
same,growth,[10]; 10 µM unless noted,-51.5% (active)
CCOC(=O)/C=C/c1ccc([N+](=O)[O-])o1,growth,[1]; 10 µM unless noted,-3.85% (active)
same,growth,[2]; 10 µM unless noted,36.7% (inactive)
same,growth,[3]; 10 µM unless noted,98.7% (inactive)
same,growth,[4]; 10 µM unless noted,97.2% (inactive)
same,growth,[5],82.6% (inactive)
same,growth,[6]; 10 µM unless noted,93.4% (inactive)
same,growth,[7],69.1% (inactive)
same,growth,[8]; 10 µM unless noted,32.6% (inactive)
same,growth,[9]; 10 µM unless noted,-29.6% (active)
same,growth,[10]; 10 µM unless noted,26.4% (inactive)
O=C(Nc1c(Cl)cccc1Cl)Oc1cccc2cccnc12,growth,[1]; 10 µM,27.9% (inactive)
same,growth,[1]; 100 µM,18.3% (inactive)
same,growth,[2]; 10 µM,79.4% (inactive)
same,growth,[2]; 100 µM,55.3% (inactive)
same,growth,[4]; 10 µM,56.4% (inactive)
same,growth,[4]; 100 µM,25.8% (inactive)
same,growth,[5],19.5% [100 µM] (inactive)
same,growth,[6]; 10 µM,41% (inactive)
same,growth,[6]; 100 µM,19.3% (inactive)
same,growth,[8]; 10 µM,20.2% (inactive)
same,growth,[8]; 100 µM,-74.8% (active)
same,growth,[9]; 10 µM,33.1% (inactive)
same,growth,[9]; 100 µM,7.87% (active)
same,growth,[10]; 10 µM,73.9% (inactive)
same,growth,[10]; 100 µM,38.5% (inactive)
N#Cc1ccc([N+](=O)[O-])o1,growth,[1]; 10 µM unless noted,104% (inactive)
same,growth,[2]; 10 µM unless noted,93.9% (inactive)
same,growth,[3]; 10 µM unless noted,109% (inactive)
same,growth,[4]; 10 µM unless noted,101% (inactive)
same,growth,[5],90% (inactive)
same,growth,[6]; 10 µM unless noted,93.3% (inactive)
same,growth,[7],96.8% (inactive)
same,growth,[8]; 10 µM unless noted,95.4% (inactive)
same,growth,[9]; 10 µM unless noted,108% (inactive)
same,growth,[10]; 10 µM unless noted,106% (inactive)
CCC(CC)COC(=O)c1ccc(O)c(O)c1,growth,[1]; 10 µM unless noted,49.2% (inactive)
same,growth,[2]; 10 µM unless noted,96.8% (inactive)
same,growth,[3]; 10 µM unless noted,75% (inactive)
same,growth,[4]; 10 µM unless noted,74.6% (inactive)
same,growth,[5],50.9% (inactive)
same,growth,[6]; 10 µM unless noted,33.8% (inactive)
same,growth,[7],83.3% (inactive)
same,growth,[8]; 10 µM unless noted,76.8% (inactive)
same,growth,[9]; 10 µM unless noted,69.2% (inactive)
same,growth,[10]; 10 µM unless noted,95.1% (inactive)
O=C1N[C@H]2[C@H](CS[C@H]2CCCCC(=O)N(CCP(c2ccccc2)c2ccccc2)CCP(c2ccccc2)c2ccccc2)N1,growth,[1]; 10 µM unless noted,78.6% (inactive)
same,growth,[2]; 10 µM unless noted,59.3% (inactive)
same,growth,[3]; 10 µM unless noted,104% (inactive)
same,growth,[4]; 10 µM unless noted,75.7% (inactive)
same,growth,[5],50.8% (inactive)
same,growth,[6]; 10 µM unless noted,71.7% (inactive)
same,growth,[7],87.8% (inactive)
same,growth,[8]; 10 µM unless noted,88.3% (inactive)
same,growth,[9]; 10 µM unless noted,76% (inactive)
same,growth,[10]; 10 µM unless noted,99.7% (inactive)
